PubChem BioAssay (NCATS)
Inconclusive results are not listed. Calls of active or inactive are those of the source. Unless noted, calls follow the shape of the dose curve; as a rule, active = well fitted curve in the direction sought with a large enough effect; inconclusive = small, poorly fitted or top-dose-only effect, or another doubt; inactive = no such curve, though single readings can be large; an effect the other way counts as inactive or inconclusive.

Legend:
[1] = Validation screen for small molecules that induce DNA re-replication in MCF 10A normal breast cells (AID 463097); also: nearly all actives have a fitted effect of over 60% in size; also: potency is read from the fitted curve at half-maximal effect
Summary of the method: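 Following 48 hr compound incubation (37 C, 5% CO2), MCF 10A cells receive Hoechst for 40 min at 37 C. Nuclei are then scanned (excitation 405 nm, emission 500-530 nm) for total fluorescence intensity.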

[2] = biological target: Ubiquitin carboxyl-terminal hydrolase 2 (Homo sapiens) (UniProt O75604); assay: qHTS Validation Assay for Inhibitors of Ubiquitin-specific Protease USP2a Using CHOP2 as the Reporter (AID 463106)
Sequence of Ubiquitin carboxyl-terminal hydrolase 2 (Homo sapiens) (O75604 whole entry, looked up): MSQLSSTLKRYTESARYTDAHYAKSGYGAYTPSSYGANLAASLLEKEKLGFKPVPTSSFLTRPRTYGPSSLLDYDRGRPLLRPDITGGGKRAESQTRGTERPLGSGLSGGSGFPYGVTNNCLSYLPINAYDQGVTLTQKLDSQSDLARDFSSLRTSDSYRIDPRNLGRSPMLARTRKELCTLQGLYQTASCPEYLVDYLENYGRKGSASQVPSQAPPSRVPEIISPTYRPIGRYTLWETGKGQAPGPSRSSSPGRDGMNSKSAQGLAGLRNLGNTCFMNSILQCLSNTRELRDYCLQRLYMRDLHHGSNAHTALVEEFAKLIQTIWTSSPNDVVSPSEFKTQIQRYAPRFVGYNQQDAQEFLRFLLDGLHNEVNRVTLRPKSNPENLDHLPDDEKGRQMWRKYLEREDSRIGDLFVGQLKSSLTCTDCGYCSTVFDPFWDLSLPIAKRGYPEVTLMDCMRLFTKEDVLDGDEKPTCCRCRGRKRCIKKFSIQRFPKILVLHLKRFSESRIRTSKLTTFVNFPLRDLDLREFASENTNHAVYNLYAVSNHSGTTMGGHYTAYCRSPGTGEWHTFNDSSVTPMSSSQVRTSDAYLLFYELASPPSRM
Summary of the method: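 USP2 core (10nM final) was preincubated with compound for 30min at RT in 20mM Tris-HCl pH 8.0, 2mM CaCl2, 2mM beta-mercaptoethanol, 0.05% CHAPS. Ub-CHOP2 and reporter substrate (25nM each) were added, and fluorescence (Ex 485/Em 531nm) was read after 60min.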

[3] = biological target: DNA polymerase III PolC-type (Bacillus subtilis (strain 168)) (UniProt P13267); assay: qHTS Validation Assay for the Inhibitors of DNA Replication in Gram-Positive Bacteria (AID 485295); also: potency is read from the fitted curve at half-maximal effect
Sequence of DNA polymerase III PolC-type (Bacillus subtilis (strain 168)) (P13267 whole entry, looked up): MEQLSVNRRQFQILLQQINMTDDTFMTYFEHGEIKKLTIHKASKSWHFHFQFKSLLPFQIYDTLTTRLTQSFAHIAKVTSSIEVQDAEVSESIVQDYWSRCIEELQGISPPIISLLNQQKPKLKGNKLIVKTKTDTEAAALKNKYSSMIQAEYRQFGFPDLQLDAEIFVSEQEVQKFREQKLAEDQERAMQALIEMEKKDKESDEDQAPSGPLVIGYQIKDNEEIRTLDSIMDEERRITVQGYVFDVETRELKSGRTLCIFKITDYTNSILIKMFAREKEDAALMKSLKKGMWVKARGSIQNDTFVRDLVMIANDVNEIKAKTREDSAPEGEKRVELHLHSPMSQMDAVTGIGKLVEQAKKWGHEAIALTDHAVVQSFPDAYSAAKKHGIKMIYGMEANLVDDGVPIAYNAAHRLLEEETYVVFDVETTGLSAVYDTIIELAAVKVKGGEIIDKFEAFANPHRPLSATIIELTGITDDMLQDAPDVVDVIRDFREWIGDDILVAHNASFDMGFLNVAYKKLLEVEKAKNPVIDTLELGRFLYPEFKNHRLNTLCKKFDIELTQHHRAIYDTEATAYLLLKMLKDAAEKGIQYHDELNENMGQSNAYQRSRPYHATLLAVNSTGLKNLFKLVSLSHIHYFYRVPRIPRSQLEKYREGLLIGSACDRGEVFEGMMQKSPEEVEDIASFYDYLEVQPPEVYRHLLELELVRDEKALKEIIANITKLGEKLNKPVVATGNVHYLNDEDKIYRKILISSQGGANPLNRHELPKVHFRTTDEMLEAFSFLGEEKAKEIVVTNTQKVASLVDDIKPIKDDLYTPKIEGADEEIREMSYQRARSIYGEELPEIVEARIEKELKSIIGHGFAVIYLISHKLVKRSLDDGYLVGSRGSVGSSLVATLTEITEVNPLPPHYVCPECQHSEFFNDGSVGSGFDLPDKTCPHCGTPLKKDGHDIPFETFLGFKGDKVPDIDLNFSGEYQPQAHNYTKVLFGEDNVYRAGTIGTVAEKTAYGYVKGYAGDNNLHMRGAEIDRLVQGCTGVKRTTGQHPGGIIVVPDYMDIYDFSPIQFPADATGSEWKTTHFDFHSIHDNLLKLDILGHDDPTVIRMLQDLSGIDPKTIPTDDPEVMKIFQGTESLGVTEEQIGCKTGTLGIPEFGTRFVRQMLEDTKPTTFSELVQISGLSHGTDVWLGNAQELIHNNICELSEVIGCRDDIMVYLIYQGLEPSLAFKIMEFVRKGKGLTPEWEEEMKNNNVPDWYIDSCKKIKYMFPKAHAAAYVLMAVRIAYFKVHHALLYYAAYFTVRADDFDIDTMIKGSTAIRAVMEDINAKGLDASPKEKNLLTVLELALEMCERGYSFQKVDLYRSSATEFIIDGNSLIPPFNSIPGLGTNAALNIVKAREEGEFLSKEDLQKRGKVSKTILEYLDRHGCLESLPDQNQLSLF
Summary of the method: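 Inhibition of DNA synthesis by the reconstituted PolC holoenzyme, monitored through PicoGreen staining of dsDNA formed from ssM13Gori, dNTPs and NTPs, with compound preincubation and room-temperature reaction.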

[4] = biological target: Tumor susceptibility gene 101 protein (Homo sapiens) (UniProt Q99816); assay: qHTS Validation Assay for Iinhibitors of HIV-1 Budding by Blocking the Interaction of PTAP/TSG101 (AID 485342; calls by dose curve)
Sequence of Tumor susceptibility gene 101 protein (Homo sapiens) (Q99816 whole entry, looked up, the tested form may be a part): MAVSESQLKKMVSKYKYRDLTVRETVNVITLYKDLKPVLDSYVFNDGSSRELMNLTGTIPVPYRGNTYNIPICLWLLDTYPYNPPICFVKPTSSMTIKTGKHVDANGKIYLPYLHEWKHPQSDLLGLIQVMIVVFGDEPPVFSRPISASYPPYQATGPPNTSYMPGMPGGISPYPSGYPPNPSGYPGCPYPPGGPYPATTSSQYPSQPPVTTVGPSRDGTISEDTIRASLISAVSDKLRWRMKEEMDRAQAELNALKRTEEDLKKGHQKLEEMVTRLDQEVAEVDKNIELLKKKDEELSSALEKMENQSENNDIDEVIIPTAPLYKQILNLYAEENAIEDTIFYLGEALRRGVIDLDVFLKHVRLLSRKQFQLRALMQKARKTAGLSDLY
Summary of the method: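 Compound wells held the Tsg101 binding domain (10 uM) and a FITC-conjugated PTAP peptide (50 nM) in buffer at pH 7.5 containing 0.15 M NaCl and 0.01% Tween 20; polarization was recorded after 20 min, r.t.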

[5] = qHTS Validation Assay to Find Inhibitors of Chronic Active B-Cell Receptor Signaling (AID 485345; active = well fitted curve in the direction sought with a large enough effect in the main read-out, with a control signal flat, not every such curve was filed as active)
Summary of the method: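 TMD8 ABC-DLBCL cells with dox-inducible green luciferase–IκBα fusion and red native luciferase; compounds 46 uM–3 nM, 4 h at 37C with doxycycline in 0.5% FBS IMDM. Green/red ratio normalized to basal and 10 uM MG-132.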

[6] = Quantitative high throughput screen for delayed death inhibitors of the malarial parasite plastid, 96 hour incubation (AID 488745); also: nearly all actives have a fitted effect of over 70% in size; also: potency is read from the fitted curve at half-maximal effect
Summary of the method: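 P. falciparum carrying an integrated firefly luciferase reporter, grown in erythrocytes (2% hematocrit, 0.1% parasitemia final) in RPMI 1640/0.5% Albumax, was exposed to compound for 96 h (two generations) at 37 C, 5% CO2. Luminescence decrease indicated growth inhibition.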

[7] = Quantitative high throughput screen for delayed death inhibitors of the malarial parasite plastid, 48 hour incubation (AID 488752); also: nearly all actives have a fitted effect of over 65% in size; also: potency is read from the fitted curve at half-maximal effect
Summary of the method: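 Erythrocytes infected with P. falciparum carrying an integrated firefly luciferase reporter (2% hematocrit, 0.1% parasitemia final) were exposed to compounds in RPMI 1640/0.5% Albumax for 48 h at 37 C, 5% CO2. Growth inhibition was scored as reduced luminescence.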

[8] = biological target: Thioredoxin reductase 1, cytoplasmic (Rattus norvegicus) (UniProt O89049); assay: qHTS Assay for Substrates of Mammalian Selenoprotein Thioredoxin Reductase 1 (TrxR1) (AID 488772);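 also: NADPH fluorescence in the first read after selenite addition and not the 8 min delta; series mostly up to about 57 µM; a drop in NADPH fluorescence below the no-compound background marks a TrxR1 substrate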
Sequence of Thioredoxin reductase 1, cytoplasmic (Rattus norvegicus) (O89049 whole entry, looked up): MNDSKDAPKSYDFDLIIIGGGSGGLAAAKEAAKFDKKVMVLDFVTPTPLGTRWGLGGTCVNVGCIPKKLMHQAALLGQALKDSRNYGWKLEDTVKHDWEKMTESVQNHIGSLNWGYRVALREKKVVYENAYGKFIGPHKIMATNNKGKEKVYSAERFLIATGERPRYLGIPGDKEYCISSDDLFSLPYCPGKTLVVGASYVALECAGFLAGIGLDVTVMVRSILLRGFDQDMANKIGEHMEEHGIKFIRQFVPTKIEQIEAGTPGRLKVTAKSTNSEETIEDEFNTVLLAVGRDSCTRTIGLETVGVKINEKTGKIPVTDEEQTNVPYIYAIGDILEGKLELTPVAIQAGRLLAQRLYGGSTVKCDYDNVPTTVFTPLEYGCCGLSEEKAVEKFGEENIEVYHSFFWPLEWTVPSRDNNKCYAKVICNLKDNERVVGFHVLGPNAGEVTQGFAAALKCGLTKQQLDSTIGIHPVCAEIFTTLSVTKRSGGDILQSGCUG
Summary of the method: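 Quantitative HTS in Tris-HCl buffer at pH 7.5 with EDTA and Tween-20, using rat TrxR1, 400 uM NADPH and 400 uM selenite (final). A fall in initial NADPH fluorescence relative to background marked substrate behaviour.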

[9] = biological target: ATP-dependent 6-phosphofructokinase (Trypanosoma brucei brucei) (UniProt O15648); assay: qHTS Validation Assay to Find Inhibitors of T. brucei phosphofructokinase (AID 485368); settings: outcome: dose series up to 57.5 µM
Sequence of ATP-dependent 6-phosphofructokinase (Trypanosoma brucei brucei) (O15648 whole entry, looked up): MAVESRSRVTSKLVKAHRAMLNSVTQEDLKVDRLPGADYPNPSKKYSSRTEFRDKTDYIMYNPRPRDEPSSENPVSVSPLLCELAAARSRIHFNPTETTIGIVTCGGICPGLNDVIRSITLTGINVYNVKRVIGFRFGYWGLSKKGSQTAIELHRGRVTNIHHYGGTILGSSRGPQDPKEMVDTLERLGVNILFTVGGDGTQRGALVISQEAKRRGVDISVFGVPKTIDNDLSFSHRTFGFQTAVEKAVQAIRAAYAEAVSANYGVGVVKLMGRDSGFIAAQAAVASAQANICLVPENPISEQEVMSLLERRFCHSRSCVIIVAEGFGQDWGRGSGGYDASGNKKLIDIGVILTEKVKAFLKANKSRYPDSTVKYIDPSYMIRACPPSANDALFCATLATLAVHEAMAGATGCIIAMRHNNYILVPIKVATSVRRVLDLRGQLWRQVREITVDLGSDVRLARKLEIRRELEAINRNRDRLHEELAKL
Summary of the method: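 Enzyme reaction in triethanolamine buffer pH 8.0 with 5 mM MgCl2, 0.01% Tween20 and 0.1% BSA; PFK 1.25 nM, F6P 0.5 mM, ATP 0.1 mM, 45 min RT. ADP quantified by ADP-Glo.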

[10] = biological target: Beta-2 adrenergic receptor (Homo sapiens) (UniProt P07550); assay: qHTS validation assay of beta-arrestin-biased ligands of beta2-adrenergic receptor (AID 485366)
Sequence of Beta-2 adrenergic receptor (Homo sapiens) (P07550 whole entry, looked up): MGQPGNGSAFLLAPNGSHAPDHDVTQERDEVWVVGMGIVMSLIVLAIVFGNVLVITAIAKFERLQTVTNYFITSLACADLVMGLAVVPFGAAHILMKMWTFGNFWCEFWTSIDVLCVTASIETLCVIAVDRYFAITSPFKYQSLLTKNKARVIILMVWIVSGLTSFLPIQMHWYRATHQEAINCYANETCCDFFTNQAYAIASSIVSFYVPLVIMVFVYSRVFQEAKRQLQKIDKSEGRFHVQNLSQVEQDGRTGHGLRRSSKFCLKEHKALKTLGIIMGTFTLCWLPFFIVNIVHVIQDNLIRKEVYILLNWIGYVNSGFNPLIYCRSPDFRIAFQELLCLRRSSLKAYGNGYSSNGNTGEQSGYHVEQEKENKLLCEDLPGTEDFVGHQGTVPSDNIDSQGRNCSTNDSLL
Summary of the method: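 Values derive from curve-fitted %Activity of a luminescent beta-arrestin recruitment reporter; compounds tested up to 46 microM on Tango cells for 18 hr at 37 degrees C, 5% CO2.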

Measured: Potency

c1ccc([C@H]2CN3CCSC3=N2)cc1
not listed: [9] | [10]
inactive: all other assays above

Cc1[nH]c(=O)c(C#N)cc1-c1ccncc1
not listed: [9] | [10]
inactive: all other assays above

Cc1cn[nH]c1
not listed: [9] | [10]
inactive: all other assays above

NC[C@H](O)c1ccc(O)c(O)c1
not listed: [9] | [10]
inactive: all other assays above

Cc1ccccc1C(OCCN(C)C)c1ccccc1 (stereo not drawn)
not listed: [10]
inactive: all other assays above

Nc1ccc(S(=O)(=O)Nc2ccnn2-c2ccccc2)cc1
not listed: [10]
inactive: all other assays above

CCn1cc(C(=O)O)c(=O)c2cc(F)c(N3CCNC(C)C3)c(F)c21 (stereo not drawn)
not listed: [6] | [10]
inactive: all other assays above

NCCCC(N)(C(=O)O)C(F)F (stereo not drawn)
not listed: [10]
inactive: all other assays above

CCN(CC)CCCC(C)Nc1ccnc2cc(Cl)ccc12 (stereo not drawn)
active: [6] 262 nM | [7] 165 nM
not listed: [10]
inactive: all other assays above

CCCCNc1cc(C(=O)O)cc(S(N)(=O)=O)c1Oc1ccccc1
not listed: [9] | [10]
inactive: all other assays above

O=C1CCC(N2C(=O)c3ccccc3C2=O)C(=O)N1 (stereo not drawn)
inactive: all assays above

NS(=O)(=O)c1cc2c(cc1Cl)NC=NS2(=O)=O
not listed: [9] | [10]
inactive: all other assays above

CC(C[N+](C)(C)C)OC(N)=O (stereo not drawn)
not listed: [10]
inactive: all other assays above

CNC[C@H](O)c1cccc(O)c1
not listed: [10]
inactive: all other assays above

Clc1cccc(Cl)c1NC1=NCCN1
not listed: [10]
inactive: all other assays above

NC(=O)c1cnccn1
not listed: [10]
inactive: all other assays above

CC(C)NCC(O)COc1ccc(COCCOC(C)C)cc1 (stereo not drawn)
not listed: [10]
inactive: all other assays above

Cc1ccc(N(CC2=NCCN2)c2cccc(O)c2)cc1
not listed: [10]
inactive: all other assays above

NCCc1ccc(O)c(O)c1
not listed: [9] | [10]
inactive: all other assays above

CCCC(CCC)C(=O)O
not listed: [10]
inactive: all other assays above

CC(=O)Oc1ccccc1C(=O)O
not listed: [10]
inactive: all other assays above

N=c1nc(N2CCCCC2)cc(N)n1O
not listed: [9] | [10]
inactive: all other assays above

O=NN(CCCl)C(=O)NCCCl
not listed: [10]
inactive: all other assays above

CC(C)(C)NCC(O)c1ccc(O)c(CO)c1 (stereo not drawn)
not listed: [10]
inactive: all other assays above

CCC(C)N(C)C(=O)c1cc2ccccc2c(-c2ccccc2Cl)n1 (stereo not drawn)
not listed: [6] | [7] | [9]
inactive: all other assays above

O=c1[nH]cnc2[nH]ncc12
not listed: [10]
inactive: all other assays above

NNCCc1ccccc1
not listed: [5] | [9] | [10]
inactive: all other assays above

Cc1cnc(NC(=O)C2=C(O)c3ccccc3S(=O)(=O)N2C)s1
inactive: [1] | [3] | [4] | [6] | [7] | [8]

Oc1ccc(C2CNCCc3c2cc(O)c(O)c3Cl)cc1 (stereo not drawn)
inactive: [1] | [2] | [4] | [5] | [8]

Nc1ncnc2nc(-c3ccc(N4CCOCC4)nc3)cc(-c3cccc(Br)c3)c12
inactive: [2] | [3] | [4] | [10] | [9] | [8]

CN1CCN(CCCN2c3ccccc3Sc3ccc(C(F)(F)F)cc32)CC1
inactive: [2] | [3] | [4] | [9] | [8]
active: [7] 9280 nM

O=C(O)COCCN1CCN(C(c2ccccc2)c2ccc(Cl)cc2)CC1 (stereo not drawn)
inactive: [2] | [4] | [5] | [8]

NC(N)=NC(=O)c1nc(Cl)c(N)nc1N
inactive: [1] | [2] | [3] | [4] | [9]

OC(CCN1CCCCC1)(c1ccccc1)C1CC2C=CC1C2 (stereo not drawn)
not listed: [1] | [6] | [7]
inactive: all other assays above

Cc1cc2c(C(C)C)c(O)c(O)c(C=O)c2c(O)c1-c1c(C)cc2c(C(C)C)c(O)c(O)c(C=O)c2c1O
inactive: [4]

O=C(Nc1nc2ccccc2n1CCN1CCOCC1)c1cccc([N+](=O)[O-])c1
inactive: [2] | [3] | [4] | [5] | [8]

Cn1cnc([N+](=O)[O-])c1Sc1ncnc2nc[nH]c12
not listed: [1] | [5] | [7]
inactive: all other assays above

O=c1n(CCCN2CCN(c3cccc(Cl)c3)CC2)nc2ccccn12
not listed: [5] | [9] | [10]
inactive: all other assays above

OC(CN1CCC(Cc2ccc(F)cc2)CC1)c1ccc(Cl)cc1 (stereo not drawn)
active: [6] 2940 nM | [7] 3290 nM
not listed: [1] | [10]
inactive: all other assays above

CCOC(=O)N1CCC(=C2c3ccc(Cl)cc3CCc3cccnc32)CC1
inactive: [2] | [3] | [4] | [8]

Cc1[nH]c(=O)c(C#N)cc1-c1ccc2nccn2c1
not listed: [9] | [10]
inactive: all other assays above

N[C@@H]1CONC1=O
not listed: [9] | [10]
inactive: all other assays above

O=C1CCc2cc(OCCCCc3nnnn3C3CCCCC3)ccc2N1
not listed: [5] | [9]
inactive: all other assays above

CC(C)C[C@H](NC(=O)[C@@H](O)[C@H](N)Cc1ccccc1)C(=O)O
active: [6] 370 nM | [7] 1040 nM
not listed: [9] | [10]
inactive: all other assays above

Nc1nc2c(ncn2COCCO)c(=O)[nH]1
not listed: [2] | [8]
inactive: all other assays above

Nc1nc2ccc(OC(F)(F)F)cc2s1
inactive: [2] | [3] | [4] | [10] | [9] | [8]

Cc1oncc1C(=O)Nc1ccc(C(F)(F)F)cc1
inactive: [2] | [3] | [4] | [9] | [8]

Cc1cccc(-c2[nH]c(C(C)(C)C)nc2-c2ccc3nccnc3c2)n1
inactive: [2] | [3] | [4] | [5] | [8]

C1COC(NC(C2CC2)C2CC2)=N1
not listed: [1] | [6] | [10]
inactive: all other assays above

CC(C)(Sc1ccc(CCN(CCCCC2CCCCC2)C(=O)NC2CCCCC2)cc1)C(=O)O
inactive: [4] | [10] | [6] | [7] | [8]
active: [1] 12600 nM | [3] 26700 nM

CCOC(=O)C1=C[C@]2(CC)CCCN3CCc4c(n1c1ccccc41)[C@@H]32
inactive: [1] | [2] | [3] | [4] | [9] | [8]

C[C@]12CCC(=O)C=C1CC[C@@H]1[C@@H]2[C@@H](O)C[C@@]2(C)[C@H]1CC[C@]2(O)C(=O)CO
inactive: [2] | [3] | [4] | [9] | [8]
